About 2,700 (4%) of roughly 68,000 compounds showed an effect of 50% or more. The sample holds strong results, similar compounds and a random draw of the others, so the mix is not that of the screen.
The compounds below were run on Plasmodium berghei (assay: Screen against P. berghei liver stage (PbLuc), transformed with Luciferase, at 2uM). Settings: tested at 2 uM.
Type: functional, HepG2

SMILES | INHIBITION [%]
CCCNC(c1cccnc1)c1ccc(F)c(C)c1 (stereo not given) | 62.36
CS(=O)(=O)Cc1nc(CNc2c(F)cc(F)cc2F)cs1 | 1.42
CCCn1cnc2c1CN(S(=O)(=O)c1ccc(F)cc1)[C@H](C(=O)OC)C2 | 46.32
CN1CCN(C(=O)C2CCCN(c3cccnn3)C2)CC1 (stereo not given) | 59.49
CC1N(C)C(=O)COC12CCN(Cc1nccs1)CC2 (stereo not given) | -52.93
Cc1nccc([C@@H]2C[C@@H]3CCN(S(C)(=O)=O)C[C@H]3O2)n1 | 26.65
COc1ccc(C2CN(c3cc(C)ncn3)CCN2C(C)=O)cc1 (stereo not given) | -28.43
CC(=O)N(Cc1ncc(C)o1)C1CCN(CCc2cnn(C)c2)C1 (stereo not given) | 9.83
CNC(=O)CN1CCC(c2nn(C)c(=O)n2-c2ccccc2)CC1 | 16.93
CN(C)CC1(O)CCCN(C(=O)c2ccccc2-n2cccn2)C1 (stereo not given) | -6.64
COCCNC(=O)C1(Cc2ccccc2-c2ccncc2)CCOCC1 | 52.82
Cc1ccc(CN2C[C@H](OCC3CCOCC3)[C@H]3COC[C@H]32)o1 | 18.32
NS(=O)(=O)Cc1ccc(CNC(=O)NCC2CCOC2)cc1 (stereo not given) | -27.91
CC(C)(C)c1cc(C[C@H]2CNCC[C@H]2CC(=O)N2CCCCC2)no1 | -13.88
Cc1nnc(NC(=O)NCc2ccc(F)cc2)s1 | -12.41
Cc1noc(C)c1-c1cncc(C2CCCN2Cc2cn(C)cn2)n1 (stereo not given) | 50.32
O=C(C[S+]([O-])Cc1cccc(F)c1)NC1CCCC1 (stereo not given) | 27.67
CC(=O)N1CC2(CCN(C(=O)c3ccoc3)C2)C1 | 67.62
O=C(CCSc1ccccc1F)NCc1cccnc1 | -67.38
CCC(CO)N(Cc1ccccn1)C(=O)c1ccc(C)c(Cl)c1 (stereo not given) | 42.48
CCc1nc(C)c(CN2CCOC(Cc3ccccc3Cl)C2)[nH]1 (stereo not given) | -26.78
CCCN1CCN(C(=O)Cn2nc(C(F)(F)F)c(Br)c2C2CC2)CC1 | -3.36
CO[C@H]1CCN(S(=O)(=O)c2cn(C)cn2)[C@H]1Cc1ccccc1 | 74.27
CN(Cc1ccco1)[C@@H]1CN(Cc2ccoc2)C[C@@H]2CCCO[C@@H]21 | -11.13
Cc1ccc(N2CCOC(C)(C(=O)N(C)C)C2)nn1 (stereo not given) | 39.07
O=C(c1ccsc1)N1CCC2(CCN(Cc3ccccn3)C2=O)C1 (stereo not given) | 57.85
COc1ccc(NS(=O)(=O)C=c2[nH]c(=O)n3cccc3c2=O)cc1Cl | 1.52

SMILES | INHIBITION [%]
CC(C)(C)c1nnc(CN2CCCC(c3cc(C(N)=O)[nH]n3)C2)o1 (stereo not given) | -47.97
O=C(N[C@@H]1CN[C@H]2CCCO[C@H]21)c1cccnc1 | 33.69
CNc1nc2cn(Cc3ccc(Cl)cc3)c(=O)c-2c[nH]1 | 16.38
CCCNC(=O)CCNC(=O)c1ccccc1N1CCOCC1 | -21.71
COCC1CN(Cc2ccc(OC)cc2)Cc2nn(C)cc21 (stereo not given) | -62.13
Cc1ccc(N2C[C@H](C(=O)NCC3CC3)[C@@H]3CCO[C@@H]3C2)nn1 | -2.72
CC(C)N(C)CC(=O)NCCc1nc(C(F)(F)F)cs1 | -18.28
O=C(c1cccc2ncccc12)N1CCCC(n2ccnc2)C1 (stereo not given) | 43.85
Cc1nc2ccc(C(=O)N3CCN(CCO)[C@@H]4CS(=O)(=O)C[C@@H]43)cc2o1 | -85.34
Cc1ccc(S(=O)(=O)N[C@H](CO)C(C)C)cc1N(C)C | -94.5
CC1=C(CCN2C[C@H](O)[C@@H](N3CCOCC3)C2)C(C)(C)CCC1 | -57.94
CN1CCN(Cc2cn3c(n2)CN(Cc2ccncc2)CC3)CC1 | 51.26
NCCN1CCC(c2nnc(Cn3ccnc3)n2C2CC2)CC1 | 52.08
Cc1noc(C)c1CCC(=O)Nc1ccn(C)n1 | -7.68
Cn1nnc2c(N3CC(C(=O)NCc4cccs4)C3)ncnc21 | 41.71
CS(=O)(=O)N1CCO[C@@H]2CN(C(=O)Cc3cccs3)CC[C@@H]2C1 | 20.87
COCCN(CCOC)c1ncccc1Cl | 67.7
O=C(c1ccncc1)N1CCc2onc(CN3CCCC3)c2C1 | 37.35
O=C1CCSCC(C(=O)N2CCN(C3CCCCC3)CC2)N1 (stereo not given) | 51.94
Cc1cccc(CNC2CC3(CCN(CCO)CC3)c3ccccc32)n1 (stereo not given) | 34.02
Cc1ccc(CNC(=O)CN2CCN(CC(O)C3CC3)CC2)cc1 (stereo not given) | -10.6
CCOc1c(F)cccc1C(=O)N(c1cccnc1)C(C)C | -56.64
O=C([C@H]1COC[C@H]2CN(C3CCCC3)C[C@H]21)N1CCCO1 | 0.13
CCc1nc(N2CCN(c3ncccn3)CC2)c2cnn(C)c2n1 | 51.48
Cc1cc(C)c2nc(CN3CCC(C#N)CC3)cc(O)c2c1 | 3.91
CN1CCC(O)(CNC(=O)c2cc(COc3cccc(F)c3)[nH]n2)CC1 | -13.79
Cc1nccn1CCC1CCCCN1Cc1cnc(N(C)C)nc1 (stereo not given) | -4.51

SMILES | INHIBITION [%]
O=C(NCc1nn(-c2ccccc2)c2c1CCC2)NC1CCC(O)CC1 (stereo not given) | -43.23
Cc1c(CN2C[C@@H](O)[C@H](Oc3cccc(F)c3)C2)cnn1C | 55.32
Cc1cnn(CC2CN(c3nnc(C)c(C)c3C#N)CCO2)c1 (stereo not given) | 54.2
Cc1nc(-c2ccccc2C)n(CC(=O)NC2CCCC2)n1 | 31.57
NS(=O)(=O)N1CCc2ccc(NC(=O)Cc3ccc(F)cc3)cc21 | 1.22
CCCn1nccc1NC(=O)CN1CCCC1Cn1cccn1 (stereo not given) | 33.9
Cc1nc(CN2C[C@@H]3CN(C(=O)c4cccn4C)C[C@@H]3C2=O)cs1 | -32.67
CCN1C[C@H]2CCN(C(=O)NC)CC[C@H]2S1(=O)=O | -11.73
Cc1cc(C)n(C2CCCN(C(=O)c3cccc4[nH]ncc34)C2)n1 (stereo not given) | -15.33
CCC1CN(C)c2ccccc2CN1C(=O)c1c[nH]c(=O)cc1C (stereo not given) | 42.8
Cc1cc(-n2nnc(C(=O)O)c2-c2ccncc2)ccc1F | -37.39
COCCCn1ccnc1-c1cnc(OC)nc1 | -26.85
CCN1CCNC(=O)C12CCN(S(=O)(=O)c1ccc(F)cc1)CC2 | 26.55
CC(C)c1cc(C(=O)N2C[C@@H]3CC[C@H]2CN(Cc2cscn2)C3)no1 | 22.89
CCS(=O)(=O)N(C)C1CCN(C(=O)c2cccc(Cl)c2)CC1 | -41.98
CNC(=O)CN1CC[C@H]2CN(C(=O)c3ccc(C)cc3)C[C@H]2C1 | 51.94
Cc1ccc(NC(=O)Nc2c(O)c3ccccc3oc2=O)cc1C | 8.92
O=C(O)CC(CC(=O)NCCc1cccs1)c1cccs1 (stereo not given) | 17.25
O=C(c1cnccn1)N1C[C@@H]2CCN(c3cnccn3)C[C@@H]2C1 | 24.95
COc1cc(C2c3c(n[nH]c3C)N=C3COC(=O)C32)cc2c1OCO2 (stereo not given) | -41.64
CN(C)c1cc2c(nn1)CCN(C(=O)c1cc3c(s1)CCC3)C2 | -7.96
CSCC(=O)N(C)Cc1cnn(-c2ccc(F)cc2)c1 | -9.65
CC(C)(O)CN1CCN(C(=O)COCC(F)(F)F)CC1 | 13.76
Cn1cc(Cl)c(C(=O)N2CCC(N3CCc4ccccc4C3)CC2)n1 | 18.63
Cc1cc(-n2nc(C3CC3)nc2-c2csnn2)ccn1 | -77.53
Cn1cc(S(=O)(=O)Nc2ccc3[nH]c(C4CCC4)nc3c2)cn1 | 48.21
Cc1cc(C(F)(F)F)nc(CNC(=O)CCC2CCCCN2C)n1 (stereo not given) | 54.77

SMILES | INHIBITION [%]
O=C(NCc1nnc2n1CCC2)N(Cc1ccco1)C1CC1 | 17.52
COCCN(Cc1nccs1)C(=O)c1c(C)cc(C)[nH]c1=O | -1.63
O=C(NC1CCC1)[C@@H]1CCO[C@@H]2CCN(C3CCCC3)C[C@H]21 | 51.26
O=C(CCc1ccco1)Nc1cc(C(F)(F)F)c[nH]c1=O | 19.35
O=C(NCCc1cccs1)N1CCC[C@H]1CO | 55.39
CCN(CC)C1(Cc2cc(COC)on2)COC1 | 52.36
Cc1nc(N(C)C)ncc1C(=O)NCCc1csc(-c2ccncc2)n1 | 40.05
Clc1ccccc1CCn1ccnc1-c1cn(C2CCNCC2)nn1 | -30.83
Cc1cc(C(=O)N2CCCC(Cn3cc(C4CC4)nn3)C2)nc(C)n1 (stereo not given) | 15.27
Cc1cnn(CC2CN(Cc3nc(-c4ccccn4)no3)CCO2)c1 (stereo not given) | -5.09
Cc1cn(CC(=O)NC2CCC(C(=O)O)CC2)c2ccccc12 (stereo not given) | 0.13
CCN1CCCC(O)(CNCc2ccccn2)C1 (stereo not given) | -36.39
CN(Cc1ccncc1)C1CC2(CCN(c3ncccn3)CC2)C1 | 36.48
Cc1cccc(CN2C[C@@H]3COC[C@]3(CNC(=O)c3cccn3C)C2)n1 | -26.91
CC[C@@H]1N(Cc2ccc(C)s2)CCC[C@]12CCC(=O)N2C | 20.42
Cc1noc(C)c1CN(C)C(=O)c1ccc(C(N)=O)nc1 | 17.31
Cc1nc[nH]c1CN(Cc1ccccc1F)C1CC(C)(C)NC(C)(C)C1 | 39.26
CNC(=O)c1cccnc1NCCOc1ccccc1 | -1.89
COC[C@@]12CCO[C@@H]1CCN(C(=O)COc1ccc(C)cc1)C2 | -42.87
CSCC(C)(O)CNc1cccc(F)c1C(C)=O (stereo not given) | 8.75
OCCN1CCN(CC(O)c2cc(Cl)ccc2Cl)CC1 (stereo not given) | -21.76
CCCc1nc(C)cc(N2Cc3cnn(CCO)c3C2)n1 | -18.52
CCc1nc2ccccc2c(=O)n1CC1(O)CCN(C(=O)COC)CC1 | 56.99
CCn1c(C)cc(C(=O)NCc2cccc(NS(C)(=O)=O)c2)c1C | -6.29

Source: ChEMBL document CHEMBL4513216, “Probing the Open Global Health Chemical Diversity Library for Multistage-Active Starting Points for Next-Generation Antimalarials” (ACS Infect Dis, 2020)
